PubChem BioAssay AID1510 (The Scripps Research Institute Molecular Screening Center, 2009)
Out of some 220,000 compounds screened, about 570 (0.26%) were called active. For the sample, actives were picked, then their nearest neighbours and some compounds at random. Unmarked numbers belong to inactive results. Rule as the data show it: active = inhibition above about 29%; inactive = the rest.

target: Sphingosine 1-phosphate receptor 4 (Homo sapiens) (UniProt O95977); assay: S1P4 receptor antagonists, primary screen, cell-based (AID 1510); settings: S1P4-expressing cells, antagonist mode, reporter read-out; at 4.98 µM; stronger effect = higher value;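 also: 0% = wells stimulated with agonist and 100% = vehicle wells without agonist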
Sequence (O95977 whole entry, looked up): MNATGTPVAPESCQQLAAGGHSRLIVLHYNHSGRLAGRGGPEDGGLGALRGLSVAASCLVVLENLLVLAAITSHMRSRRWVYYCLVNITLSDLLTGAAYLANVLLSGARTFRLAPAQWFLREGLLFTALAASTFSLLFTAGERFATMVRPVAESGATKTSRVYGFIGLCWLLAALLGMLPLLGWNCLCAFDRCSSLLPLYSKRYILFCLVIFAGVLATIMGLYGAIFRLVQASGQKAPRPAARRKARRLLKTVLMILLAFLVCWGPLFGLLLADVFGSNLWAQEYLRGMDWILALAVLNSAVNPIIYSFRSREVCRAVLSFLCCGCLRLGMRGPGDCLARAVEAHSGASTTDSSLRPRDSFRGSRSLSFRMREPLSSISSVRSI

| Compound | inhibition |
| --- | --- |
| CC(C)c1cc(NCc2ccccn2)n2c(nc3ccccc32)c1C#N | 12.6% |
| Cc1cc(C)nc(S/C=C/C(=O)c2ccccc2)n1 | 54.5% (active) |
| O=C(Nc1ccc(Cl)cc1)c1ccsn1 | 4.84% |
| C[C@@H](NC(=O)OC(C)(C)C)c1nnc(S(=O)(=O)Cc2ccccc2)o1 | 64% (active) |
| COC(=O)CC1=NN(c2nc(C)cc(C)n2)C(=O)C1 | -14.2% |
| CN(C)CCNC(CC(=O)Nc1ccc(Cl)c(Cl)c1)C(=O)O (stereo not given) | 0.14% |
| COc1ccc(Nc2cc(Cl)ccc2C(=O)O)cn1 | 0.55% |
| COc1ccc(NC(=O)/C(Cl)=C(/Cl)S(=O)Cc2ccc(C)cc2)cn1 (stereo not given) | 59.5% (active) |
| O=C(CSc1nnnn1-c1ccc(O)cc1)c1ccc(F)cc1 | 6.46% |
| CC(=O)N1N=C(c2ccncc2)OC1(Cc1ccccc1)Cc1ccccc1 | 23.2% |
| CCc1c(C)nc2cc(-c3cccs3)[nH]n2c1=O | 48.1% (active) |
| Cc1ccc(NC(=O)CC2C(=O)N(Cc3ccccc3)C(=S)N2NC(=O)c2cccc(F)c2)c(C)c1 (stereo not given) | 6.19% |
| CC(C)c1ccc(NC(=O)CCN2C(=O)c3ccc([N+](=O)[O-])cc3C2=O)cc1 | -5.92% |
| O=C(/C=C/c1cccc([N+](=O)[O-])c1)NCCSCc1ccco1 | -14.7% |
| CC(C)Sc1nnc([C@H](Cc2ccccc2)NC(=O)OC(C)(C)C)o1 | -0.59% |
| COc1cc(NC(=O)CN(C)S(=O)(=O)c2ccc3nc(C)sc3c2)cc(OC)c1 | -2.8% |
| COCCCN(C(=S)Nc1c(C)cc(C)cc1C)C(C)c1ccncc1 (stereo not given) | -9.1% |
| CC(=O)c1cc(C#N)c(N2CC(C)OC(C)C2)nc1C (stereo not given) | -33.6% |
| COc1ccc(C[C@H]2CN3C(=NC[C@H]3C)N2CCNC(=O)CCC2CCCCC2)cc1 | -5.06% |
| COC(=O)C1=C(Nc2ccc(C)cc2)C=C(C)C(C(=O)OC)C1c1ccc(F)cc1 (stereo not given) | -18% |
| CCN(CC)S(=O)(=O)c1ccc(C)c(NC(=O)COc2ccc(Br)cc2Cl)c1 | -3.44% |
| CC(NCc1ccccc1OC1CCCC1)c1ccccc1 (stereo not given) | 27.7% |
| O=C(Cc1cccs1)N(CC1CCCO1)C1(C(=O)NC2CCCCC2)CCCCC1 (stereo not given) | -13.5% |
| CCc1nnc(NS(=O)(=O)c2ccc(NC(=S)NC(=O)/C=C/c3cccs3)cc2)s1 | 9.53% |

| Compound | inhibition |
| --- | --- |
| COCc1cc(=O)oc2cc(NS(=O)(=O)c3ccc(C)cc3)ccc12 | 13.1% |
| NC(=O)COC(=O)c1cc(S(=O)(=O)N2CCN(c3ccccc3)CC2)ccc1Cl | -4.86% |
| CCOc1ccc(C(C)=O)cc1COC(=O)c1cnc(Cl)c(Cl)c1 | -30.6% |
| CN1C(=O)C(CC(=O)Nc2ccccc2)S/C1=N/c1nccs1 (stereo not given) | -20.3% |
| Cc1c(NC(=O)c2coc(=O)c(Br)c2)c(=O)n(-c2ccccc2)n1C | -7.02% |
| O=C(NNC(=S)NC(=O)c1cn(-c2ccccc2)nc1-c1ccccc1)c1ccncc1 | 13.1% |
| O=C(/C=C/c1ccc(Cl)cc1Cl)NCc1ccco1 | 3.88% |
| COc1ccc(Cl)cc1CSc1ncn[nH]1 | -3.23% |
| CCOC(=O)Cc1csc(NC(=O)CSc2ccc(Br)cc2)n1 | -7.78% |
| Fc1ccc(Nc2nnns2)cc1 | -8.7% |
| Cc1cc(NC(=O)CSCc2ccccc2C)no1 | -4.86% |
| Cc1cc(C(=O)Nc2c(C)n(C)n(-c3ccccc3)c2=O)cs1 | -8.59% |
| CN1CCN(S(=O)(=O)c2cccc(C(=O)O)c2)CC1 | -2.81% |
| CC(C)c1ccc(Nc2ncccc2C#N)cc1 | -16.8% |
| COc1ccc(C(=O)NCc2nnc(SCCOc3ccccc3)n2C)cc1 | -1.19% |
| Cc1onc(NC(=O)c2ccc([N+](=O)[O-])o2)c1Br | 28.1% |
| O=C(Nc1ccccc1Cl)/C(Cl)=C(\Cl)S(=O)c1ccccc1 (stereo not given) | 98.4% (active) |
| FC(F)Oc1ccccc1NC(=S)Nc1cccc(Cl)c1Cl | 5.26% |
| COCCCNC(=S)NNC(=O)C(O)(c1ccccc1)c1ccccc1 | -8.87% |
| Cc1ccc(S(=O)(=O)Nc2nc3ccccc3s2)cc1[N+](=O)[O-] | -9.6% |
| C/C(=N/O)c1ccc(N2C(=O)C3C4C=CC(C3C2=O)C2C3C(=O)N(c5ccc(/C(C)=N/O)cc5)C(=O)C3C42)cc1 (stereo not given) | -4.36% |
| Cc1[nH]c2ccccc2c1-c1ccc(Cl)nn1 | 2.48% |
| O=C(Nc1ccc(F)cc1F)N1CCCN(CCOc2ccccc2)CC1 | 6.19% |
| COc1ccc(CCCc2nnc(SCc3nc4ccccc4c(=O)[nH]3)n2C)cc1 | 3.12% |

| Compound | inhibition |
| --- | --- |
| COc1ccc(NC(=S)NCCNC(C)=O)cc1 | 4.01% |
| COc1ccc(Nc2nc(-c3ccccc3)cs2)cc1 | -20.3% |
| CCc1ccc(S(=O)(=O)NCC(O)COc2ccc(OC)cc2)cc1 (stereo not given) | 2% |
| Cc1cc(C)n(-c2nnc(N3CCN(c4ccccc4)CC3)nn2)n1 | 9.76% |
| Cc1nc2cc3c(cc2s1)OCO3 | -20.6% |
| Cc1cc(C(=O)CSc2nc(N)cc(=O)[nH]2)c(C)n1-c1cccc(F)c1 | -13.7% |
| O=C(Nc1ccccc1)c1nnsc1S(=O)(=O)c1ccc(Cl)cc1 | 93.8% (active) |
| Cc1ccc(COc2ccc(/C=N/NC(=O)CN3CCCCC3)cc2)cc1 | -8.97% |
| COc1ccc(CS(=O)/C(Cl)=C(/Cl)C(=O)Nc2ccc(OC)nc2)cc1 (stereo not given) | 95.9% (active) |
| COC(=O)c1ccccc1NC(=O)C1CCN(S(=O)(=O)c2cc(OC)ccc2OC)CC1 | -24.9% |
| Cc1cc(C(C)(C)C)oc1C(=O)N(CC(=O)NC1CCCC1)Cc1ccc(Cl)cc1 | -6.52% |
| Cc1nc([N+](=O)[O-])cn1CC(=O)Nc1ccc2c(c1)OCO2 | -4.57% |
| O=C(Nc1ccccc1Cl)c1ccc2nsnc2c1 | -7.15% |
| O=C(O)CSc1nccn1-c1cccc(Cl)c1 | -14.5% |
| CC(=O)Oc1c(C(=O)c2nnc(C)o2)c(=O)n(Cc2ccccc2)c2ccccc12 | -3.21% |
| CCOc1ccc(C(CCc2ccccc2)NC(=O)c2ccc(OC)c(OC)c2)cc1OCC (stereo not given) | 0.03% |
| CC1(C)CCCC2=C1CC1C(=O)N(c3ccccc3)C(=O)C1C2 (stereo not given) | -11.5% |
| CCc1nnc(NC(=O)CCN(c2ccc(C)cc2)S(=O)(=O)c2ccccc2)s1 | -0.25% |
| CCOC(=O)Cc1ncccc1C(=O)Nc1ccc(OC(F)(F)F)cc1 | -25.3% |
| O=C(Nc1nnc(C2COc3ccccc3O2)o1)c1ccc(F)cc1 (stereo not given) | -4.96% |
| CC(=O)c1cccc(NC(=O)[C@@H](NC(N)=O)C(C)C)c1 | -13.9% |
| O=C(Nc1nnc(SCc2ccccc2Cl)s1)c1cccc([N+](=O)[O-])c1 | -13.5% |
| COc1ccc(NC(=O)COC(=O)c2ccncc2)c(OC)c1 | -5.29% |
| O=C(/C=C/c1ccc(Cl)c([N+](=O)[O-])c1)c1ccc(O)cc1 | 46.2% (active) |

| Compound | inhibition |
| --- | --- |
| CC(C)N(C)C(=O)CCc1nnc(CCc2c[nH]c3ccccc23)o1 | -1.14% |
| Cn1nnnc1NCc1ccc(Cl)c(Cl)c1 | 4.37% |
| COc1cc2c(cc1O)[C@H](Cc1ccc(Oc3cc(C[C@@H]4NCCc5cc(OC)c(O)cc54)ccc3O)cc1)NCC2 | -13.1% |
| O=C(/C=C/c1ccc(Cl)cc1Cl)c1cccnc1 | 47.2% (active) |
| O=C(/C=C/Sc1ncn[nH]1)c1ccc(Cl)cc1 | 47.2% (active) |
| Cc1nn(CC#N)c(=O)n1N(C)c1ncc(C(F)(F)F)cc1Cl | -4.17% |
| S=C(NCC1CCCO1)N1CCN(c2ccc(Cl)c(Cl)c2)CC1 (stereo not given) | 4.85% |
| CNS(=O)(=O)c1ccc(NC(=O)C2CC(=O)N(c3ccc(Cl)cc3)C2)cc1 (stereo not given) | 12.8% |
| O=C1c2cccc3cc(Br)cc(c23)C(=O)N1Nc1ccccc1 | -15.2% |
| CCc1c(C)nc2cc(C)[nH]n2c1=O | 5.94% |
| N#Cc1c(-c2cccs2)nc(SCC(=O)c2ccc(Br)cc2)[nH]c1=O | 15.8% |
| Cc1nc2nc(SCC(=O)c3ccccc3)[nH]c2cc1Br | 6.48% |
| O=C1N(c2ccccc2)C(=Nc2ccccc2)SC12CC2 | 1.83% |
| CC(C)(C)NC(=O)C(=O)NCc1ccncc1 | -14.6% |
| Cn1c(CCC(=O)OCC(=O)NCc2ccccc2Cl)nc(=O)c2ccccc21 | -5.53% |
| Nc1c(C(=O)O)cnn1-c1ccccc1 | -7.33% |
| O=C(Nc1nc2ccc([N+](=O)[O-])cc2s1)c1ccncc1 | -29% |
| CCC(C)(C)C1CCC(=NNC(=O)c2ccc(Br)o2)CC1 (stereo not given) | -7.44% |
| C[C@H](NC(=O)OC(C)(C)C)c1nnc(SCC(N)=O)o1 | -7.8% |
| CC(=O)Nc1ccc(S(=O)(=O)Nc2nccc(/C=C/c3ccccc3F)n2)cc1 | -21.4% |
| CS(=O)(=O)N(CC(=O)N1CCN(c2ccc(F)cc2)CC1)C1CCCCC1 | -13.7% |
| CCOc1ncccc1C(=O)N(CC)CC(=O)Nc1ccc(NC(C)=O)cc1 | -27.8% |
| O=C(CC(O)(C(F)(F)F)C(F)(F)F)Nc1ccc(Cl)c(Cl)c1 | 33.2% (active) |
